{"source": "PubChem BioAssay AID1347056", "about": "(Sanford-Burnham Center for Chemical Genomics, 2019)", "note": "The whole screen tested about 360,000 compounds, of which about 3,600 (1%) were called active. The sample as a whole holds a higher share of actives than the screen did. Unmarked numbers belong to inactive results.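 Rule for the calls: active = compounds whose plate-normalised and pattern-corrected inhibition of the luciferase reporter signal at the single screening dose is 50% or more; inactive = the rest.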", "data": [{"experiment": "TROY pathway blockers in reporter cells – Q293 LMP1-TROYcd cells, NF-kB luciferase, uHTS, primary screen (AID 1347056)", "details": "4 h, at 10 µM, hits give high values", "values": [{"smiles": "COc1cccc(-c2nc3ccc(N4CCN(C)CC4)cc3[nH]2)c1", "inhibition": "79.8% (active)"}, {"smiles": "Cc1ccc(C)c(NC2=NCCCS2)c1", "inhibition": "1.74%"}, {"smiles": "CCOC(=O)c1cccc(C2=C(CNC(=O)c3ccncc3)[C@H]3CC[C@@H](C2)N3Cc2ccccc2)c1", "inhibition": "-20.1%"}, {"smiles": "Cc1nc2nc(C)c(CCC(=O)N3CCC4(CC3)OCCO4)c(C)n2n1", "inhibition": "3.18%"}, {"smiles": "CNCC(O)c1cc(F)c(OCc2ccccc2)c(OCc2ccccc2)c1F", "note": "(stereo not given)", "inhibition": "8.14%"}, {"smiles": "COc1ccc(-n2nnnc2C(c2cccc3ccccc23)N2CCC(n3c(=O)[nH]c4ccccc43)CC2)cc1", "note": "(stereo not given)", "inhibition": "27.6%"}, {"smiles": "CCCCCCCCCCCCn1ccc(=N)cc1", "inhibition": "64% (active)"}, {"smiles": "CN1CCC(OC(=O)c2cccc(F)c2)CC1", "inhibition": "-37.5%"}, {"smiles": "CC1CCC(N(C)C2CCN(C)CC2)CC1", "note": "(stereo not given)", "inhibition": "18.6%"}, {"smiles": "CC(=O)Nc1ccccc1C(=O)OCC(=O)c1cccc2ccccc12", "inhibition": "-7.86%"}, {"smiles": "CC(C)c1ccc(OCC(=O)N2CCCN(C)CC2)cc1", "inhibition": "-4.27%"}, {"smiles": "CC(=O)Nc1ccc(C(=O)C(Cc2ccccc2)N(C)C)cc1", "note": "(stereo not given)", "inhibition": "0.62%"}, {"smiles": "CCC(C)(O)C(=O)OC1C(=O)OC2CC3C(C)=CC(=O)C(O)C3(C)C3C4(O)OCC23C1C(C)C4O", "note": "(stereo not given)", "inhibition": "83.5% (active)"}, {"smiles": "O=c1[nH]c2ccccc2n1C1CCN(C(c2ccccc2)c2nnnn2Cc2ccccc2)CC1", "note": "(stereo not given)", "inhibition": "18.3%"}, {"smiles": "CNC(=O)Nc1ccc(C(O)(C(=O)OC)C(F)(F)F)cc1", "note": "(stereo not given)", "inhibition": "-7.62%"}, {"smiles": "CCOC(=O)C1SC2(C(F)(F)C(F)F)CC1(O)c1c(c(OC)c3occc3c1OC)O2", "note": "(stereo not given)", "inhibition": "-1.26%"}, {"smiles": "COc1cc(Cn2c(N)c(C(=O)NCc3ccco3)c3nc4ccccc4nc32)cc(OC)c1OC", "inhibition": "13.5%"}, {"smiles": "CCn1cc(CN2CCCC(C(=O)c3cccc(C(F)(F)F)c3)C2)cn1", "note": "(stereo not given)", "inhibition": "10.1%"}, {"smiles": "O=C(Nc1cccc2ccccc12)N1CCC2(CC1)OCCO2", "inhibition": "38.5%"}, {"smiles": "CN(C)CC1Oc2ccccc2OC1(O)c1ccccc1", "note": "(stereo not given)", "inhibition": "1.73%"}, {"smiles": "Cn1cc(C(=O)OCC(=O)N2CCCC2)c2ccccc21", "inhibition": "8.39%"}, {"smiles": "O=C(CCCn1c(=O)[nH]c2cc(Cl)ccc2c1=O)N1CCC2(CC1)OCCO2", "inhibition": "7.33%"}, {"smiles": "COc1ccc(C(=O)C2CN(C)CC2C(=O)c2ccc(OC)cc2)cc1", "note": "(stereo not given)", "inhibition": "-76.8%"}, {"smiles": "COc1cc(C(c2c(O)c3ccccc3oc2=O)c2c(C)n(C)n(-c3ccccc3)c2=O)ccc1O", "note": "(stereo not given)", "inhibition": "-7.22%"}, {"smiles": "Cc1ccc(C2CN(C)CC2C(=O)c2ccc(F)cc2)cc1", "note": "(stereo not given)", "inhibition": "57.6% (active)"}, {"smiles": "NCCc1c[nH]c2ccc(O)cc12", "inhibition": "13%"}, {"smiles": "CCOC(=O)c1c(N)n(Cc2ccccc2)c2nc3ccccc3nc12", "inhibition": "51.6% (active)"}, {"smiles": "CC(=O)OC1C2(CC3N4C(=O)C5(CO)SSC4(CC31O)C(=O)N5C)OC(C)C(C)(C)C2=O", "note": "(stereo not given)", "inhibition": "64.8% (active)"}, {"smiles": "COc1ccc(-c2nn(CCC#N)cc2C(=O)O)cc1", "inhibition": "-1.21%"}, {"smiles": "CCOC(=O)C(O)(c1ccc(N)c(OC)c1)C(F)(F)F", "note": "(stereo not given)", "inhibition": "7.19%"}, {"smiles": "O=c1[nH]c2ccccc2n1C1CCN(C(c2ccnc3ccccc23)c2nnnn2Cc2ccccc2)CC1", "note": "(stereo not given)", "inhibition": "73.9% (active)"}, {"smiles": "Cc1ccc(OC(=O)N(C)C[C@@H]2OCc3cnnn3CCCC(=O)N([C@H](C)CO)C[C@@H]2C)cc1", "inhibition": "0.42%"}, {"smiles": "CCN1c2nc3c(C)cccn3c(=O)c2CC2(C(=O)N(C)C(=O)N(C)C2=O)C1C", "note": "(stereo not given)", "inhibition": "-6.84%"}, {"smiles": "CCCCCCN=C(CC)c1c(O)n(CCCC)c(=O)[nH]c1=O", "inhibition": "17.9%"}, {"smiles": "CCOC(=O)[C@]12Cc3ccccc3[C@H]1N(C1CCCCC1)C(=O)c1cc(OC)ccc12", "inhibition": "36.6%"}]}]}
